Source: PubChem (National Center for Advancing Translational Sciences (NCATS))
KDM5B inhibitor: Primary screen for KDM5B Histone Demethylases FDH-coupled qHTS; Lysine-specific demethylase 5B (Homo sapiens), Q9UGL1; KDM5B demethylase, FDH-coupled NADH fluorescence (FDH is formaldehyde dehydrogenase); Potency, µM (doses to about 57.7 µM), most hits filed as inhibitors; 2.6% of 220,000 active; AID 1347165, 2019; active = well fitted inhibition curve with a large enough effect; note: 0% is about no effect; nearly all actives have a fitted effect of over 70% in size
Target sequence (Q9UGL1 whole entry, looked up): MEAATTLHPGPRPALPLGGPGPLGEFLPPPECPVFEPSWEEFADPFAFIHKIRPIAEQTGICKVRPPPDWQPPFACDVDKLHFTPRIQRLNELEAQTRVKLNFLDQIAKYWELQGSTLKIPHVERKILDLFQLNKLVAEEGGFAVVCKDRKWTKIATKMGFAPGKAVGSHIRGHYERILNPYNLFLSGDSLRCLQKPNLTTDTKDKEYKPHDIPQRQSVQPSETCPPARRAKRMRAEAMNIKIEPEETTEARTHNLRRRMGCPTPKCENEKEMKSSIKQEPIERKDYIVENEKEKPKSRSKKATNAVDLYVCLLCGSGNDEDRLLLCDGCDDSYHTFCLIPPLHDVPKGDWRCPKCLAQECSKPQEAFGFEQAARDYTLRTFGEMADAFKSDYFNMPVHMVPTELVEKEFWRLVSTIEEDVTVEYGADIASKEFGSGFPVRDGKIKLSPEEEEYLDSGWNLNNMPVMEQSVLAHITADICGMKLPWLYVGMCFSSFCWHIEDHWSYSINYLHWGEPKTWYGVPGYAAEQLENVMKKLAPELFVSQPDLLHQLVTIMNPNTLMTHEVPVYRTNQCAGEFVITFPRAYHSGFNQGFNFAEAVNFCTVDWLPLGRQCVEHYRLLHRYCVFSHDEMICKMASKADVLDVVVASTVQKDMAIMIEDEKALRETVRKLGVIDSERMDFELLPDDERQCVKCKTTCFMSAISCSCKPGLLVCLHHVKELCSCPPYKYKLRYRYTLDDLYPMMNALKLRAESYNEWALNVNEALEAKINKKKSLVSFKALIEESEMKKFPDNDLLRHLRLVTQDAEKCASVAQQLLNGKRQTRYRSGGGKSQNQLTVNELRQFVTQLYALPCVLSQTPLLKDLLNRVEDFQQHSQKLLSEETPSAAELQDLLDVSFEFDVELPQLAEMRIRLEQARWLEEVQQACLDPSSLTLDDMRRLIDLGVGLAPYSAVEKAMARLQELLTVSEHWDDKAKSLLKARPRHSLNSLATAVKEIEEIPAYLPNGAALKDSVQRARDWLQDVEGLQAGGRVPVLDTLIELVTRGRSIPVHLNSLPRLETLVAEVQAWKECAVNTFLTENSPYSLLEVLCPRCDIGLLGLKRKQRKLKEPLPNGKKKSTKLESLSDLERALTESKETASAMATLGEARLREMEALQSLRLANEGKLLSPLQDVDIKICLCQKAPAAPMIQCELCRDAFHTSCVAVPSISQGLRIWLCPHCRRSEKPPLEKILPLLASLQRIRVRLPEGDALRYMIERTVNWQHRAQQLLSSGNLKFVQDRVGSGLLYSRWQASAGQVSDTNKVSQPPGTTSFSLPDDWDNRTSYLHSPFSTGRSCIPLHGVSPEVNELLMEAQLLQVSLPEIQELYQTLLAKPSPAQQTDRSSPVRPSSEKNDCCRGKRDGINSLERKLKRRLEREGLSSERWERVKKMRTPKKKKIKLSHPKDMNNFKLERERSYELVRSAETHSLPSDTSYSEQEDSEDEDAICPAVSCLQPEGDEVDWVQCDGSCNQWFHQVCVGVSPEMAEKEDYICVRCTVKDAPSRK
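Inhibition is measured as reduced NADH fluorescence generation from FDH coupling to formaldehyde release. Truncated KDM5BΔAP at 200 nM final acts on H3K4me3 peptide (12.5 µM in substrate mix) in pH 7.5 HEPES buffer with Tween-20, 30 min, room temperature.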
Active calls of the source: *; i = inactive. This is one part of a sample in which hits are shown more often than they occur. Potency is the fitted concentration of half-maximal effect.

SMILES	KDM5B inhibitor
CN(C)C(=O)N1Cc2ccccc2OC2(CCN(C(=O)c3cccc4[nH]ccc34)CC2)C1	i
CSc1ccccc1OCc1cc(C(=O)NCCN2CCCCC2CO)no1 (configuration not stated)	i
CC(=O)N1Cc2ccccc2CC2(CCCCN2CC2CCOCC2)C1 (configuration not stated)	i
CN1CCOc2c(C(=O)NCCC(N)=O)cc(-c3ccccc3O)cc21	32µM*
O=C1C(N2CCN(S(=O)(=O)c3ccc(F)cc3F)CC2)CCN1Cc1ccccn1 (configuration not stated)	i
CCCc1noc(-c2ccn3c(CNC(=O)c4c(F)cccc4F)nnc3c2)n1	28µM*
COCCN(C)C(=O)c1ccc2c(c1)NC(C)(COc1cccnc1)CO2 (configuration not stated)	i
CCCCN(CC)C(=O)NNC(=O)C(C)Oc1ccc(C#N)cc1 (configuration not stated)	i
CC(C)C(=O)N1CCc2c(n(Cc3cccnc3)n(CCc3ccccc3)c2=O)C1	i
COc1ccc(NC(=O)C2CCN(c3cnccn3)CC2)cc1Cl	i
CC(C)CCN1CCOc2cc(C(=O)Nc3ccccc3)ccc2C1	i
COc1ccccc1-c1noc(-c2nc(-c3ccc4c(c3)OCO4)no2)n1	i
COC1CCC(C(=O)N2CCc3c(n(Cc4cccnc4)n(-c4ccccc4)c3=O)C2)CC1 (configuration not stated)	i
COc1cc(CNC(=O)c2cc(-c3ccc(F)cc3)cc3ncn(C)c23)ccn1	32µM*
O=C(c1ccc2c(c1)OCO2)N1CCC(N2CCOC2=O)CC1	i
CN(C)S(=O)(=O)c1ccc(NC(=O)Cc2cc(Cl)c3c(c2)OCCCO3)cc1	i
CCn1c(CNC(=O)c2ccccc2F)nnc1SCCOc1ccccc1	i
C=CCNC(=O)CCc1c(C)nn(-c2ccc(F)cc2)c1Oc1ccccc1OC	i
Cc1cccc(-c2ccc3c(c2)C(=O)N2CC[C@H](NC(=O)CCC(=O)O)[C@H]2C(=O)N3)c1C	i
Cn1nc(C(=O)Nc2ccc(OCC(N)=O)cc2)c2ccccc2c1=O	i
CC(C)C(=O)Nc1ccc(C(=O)NNC(=S)Nc2ccccc2)cc1	i
CCC(C)NC(=O)CNC(=O)c1nn(-c2ccc(OC)cc2)c(=O)c2ccccc12 (configuration not stated)	i
Cc1nc2nc(NCc3ccccc3)[nH]n2c(=O)c1CCC(=O)Nc1ccc2ccccc2c1	i
NC(=O)c1cccc(CN2CCC3(CC2)Cc2ccccc2N(C(=O)C2CCCC2)C3)c1	i
O=C(Nc1ccccc1C(=O)NCCc1ccco1)C1=CSCCO1	i
SMILES	KDM5B inhibitor
O=C(NCc1nnc2ccc(-c3ccc(Cl)cc3)nn12)c1cc(F)ccc1Cl	16µM*
COc1ccc(CC(=O)N2CCC(Nc3nccnc3OC)CC2)cc1	28µM*
COCCN1C(=O)CC[C@]2(C(=O)NCc3ccc(OC)c(OC)c3)CCCC[C@@H]12	i
Cc1nc2ccc(Cl)cc2cc1C(=O)NC(C)C	i
CCCCn1c(=O)[nH]c(=O)c2c1nc(CN1CCN(S(=O)(=O)c3ccc(C)cc3)CC1)n2CC	i
O=C(NCC1CNCCOC1)c1ccc2nc(-c3ccc(F)cc3)cn2c1 (configuration not stated)	28µM*
CC(C)N1C(=O)Cc2ccccc2C1C(=O)NCc1cccc(F)c1 (configuration not stated)	i
CCN(CCNC(=O)c1cc2c(s1)CN(C1CC1)C2)c1cccc(C)c1	i
CN1CCN(Cc2nc(C3(O)CCN(C(=O)N4CCOCC4)CC3)cs2)CC1	i
O=C(O)CCCC(=O)N1CCN(C(=O)c2ccco2)CC1	i
CN(C)CCCNC(=O)c1cc(-c2ccc3c(c2)OCO3)nc2ccccc12	i
O=C1CC2(CCN(Cc3ccc(F)cc3)CC2)Oc2cc(Cl)ccc21	i
COc1ccc(-c2c(NC(=O)c3ccc(F)cc3)oc3ccccc3c2=O)cc1	i
CCCCc1nc(C)cc(NCCNC(=O)C2CC3(CCNCC3)CN2)n1 (configuration not stated)	i
O=C(NC1CCN(c2cc(-c3cccs3)[nH]n2)CC1)c1ccc(Cl)cc1	i
CCN(c1ccc(-c2csc(C)n2)cc1)S(C)(=O)=O	i
CCOc1ccccc1NC(=O)C1=NN(C2CCS(=O)(=O)C2)C(=O)CC1 (configuration not stated)	i
CCn1ncc(C(=O)N[C@@H]2CN(c3ccccn3)C[C@H]2CN(C)C)c1C	32µM*
COc1ccc(-c2noc(-c3nnn4c3COC(c3ccc(F)cc3)C4)n2)cc1OC (configuration not stated)	22µM*
Cc1ccc(OCC(=O)N2CCN(c3ncccn3)CC2)cc1	i
OC1(c2csc(CN3CCN(c4ccccn4)CC3)n2)CCN(C2CCCC2)CC1	i
O=C(CCN1CCN(c2ccccn2)CC1)Nc1ccc(F)c(F)c1	i
CN(Cc1ccccc1)C(=O)C[C@@H]1c2nc(NC(=O)CC(C)(C)C)sc2C[C@@H]2[C@](C)(CO)[C@H](O)CC[C@]21C	i
